Reference: the supplement of paper PMC6279402
Where a name gives a salt, the structure may show the parent alone. ± gives the standard deviation of the averaged measurements.

tested on: A549; experiment: relative viability (normalised to negative control = 1, bortezomib = 0) (fraction); higher = less cytotoxic; conditions: inflammatory serum-free RHB-A with cytokines + LPS; 5 d + 24 h CellTiter-Blue; compound 30 nM; GSK126 pretreatment: none (vehicle)

In order of falling relative viability:
1. CC(=O)O[C@]1(C(C)=O)CC[C@H]2[C@@H]3C=C(C)C4=CC(=O)CC[C@]4(C)[C@H]3CC[C@@]21C [Megestrol acetate]  1.21 ± 0.14
2. O=C(Nc1ccc(OC(F)(F)F)cc1)c1sccc1NCc1ccnc2ccccc12  1.05 ± 0.035
3. Cc1cn(-c2cc(NC(=O)c3ccc(C)c(Nc4nccc(-c5cccnc5)n4)c3)cc(C(F)(F)F)c2)cn1 [Nilotinib]  0.993 ± 0.089
4. COc1cc2c(Oc3ccc4[nH]c(C)cc4c3F)ncnc2cc1OCCCN1CCCC1 [Cediranib(AZD2171)]  0.968 ± 0.019
5. CC1(COc2ccc3c(c2)ncn3-c2ccc3cccc(N4CCC(N)CC4)c3n2)COC1  0.966 ± 0.12
6. Nc1nc(Nc2ccc(S(N)(=O)=O)cc2)nn1C(=O)c1c(F)cccc1F  0.927 ± 0.15
7. CC1=C(/C=C/C(C)=C/C=C/C(C)=C/C(=O)O)C(C)(C)CCC1 [Retinoic acid; Tretinoin; 13-cis-retinoic acid]  0.922 ± 0.043
8. O=c1[nH]cc(F)c(=O)[nH]1 [5-Fluorouracil; Fluorouracil]  0.911 ± 0.063
9. O=C(c1ccc(OCCN2CCCCC2)cc1)c1c(-c2ccc(O)cc2)sc2cc(O)ccc12 [Raloxifene HCl; Raloxifene hydrochloride]  0.897 ± 0.094
10. COc1c2occc2cc2ccc(=O)oc12 [Methoxsalen]  0.883 ± 0.11
11. Nc1nccc(Oc2ccc(NC(=O)c3c[nH]cc(-c4ccc(F)cc4)c3=O)cc2F)c1Cl  0.882 ± 0.16
12. Cc1cc(Nc2nc(N[C@@H](C)c3ncc(F)cn3)ncc2Cl)[nH]n1  0.872 ± 0.08
13. O=C(c1ccc(/C=C/c2n[nH]c3ccccc23)cc1)N1CCNCC1  0.862 ± 0.046
14. O=C1NC(=O)/C(=C/c2ccc(-c3ccc(F)cc3O)o2)S1  0.857 ± 0.062
15. O=c1cc(-c2cccc3c2Sc2ccccc2S3)oc(N2CCOCC2)c1  0.845 ± 0.035
16. NC1(Cc2ccc(Cl)cc2)CCN(c2ncnc3[nH]ccc23)CC1  0.844 ± 0.05
17. COc1cc2nccc(Oc3ccc(NC(=O)Nc4ccc(F)cc4F)c(F)c3)c2cc1OC  0.832 ± 0.051
18. CC(C)CC(=O)Nc1n[nH]c2c1CN(C(=O)C1CCN(C)CC1)C2(C)C  0.829 ± 0.069
19. Oc1cccc(-c2nc(N3CCOCC3)c3oc4ncccc4c3n2)c1  0.805 ± 0.11
20. Cn1cc(C2=C(c3ccc(Cl)cc3Cl)C(=O)NC2=O)c2ccccc21  0.778 ± 0.046
21. Cc1[nH]c(/C=C2\C(=O)Nc3ccccc32)c(C)c1CCC(=O)O  0.775 ± 0.032
22. O=C(O)c1ccc2c(c1)nc(Nc1cccc(Cl)c1)c1ccncc12  0.761 ± 0.04
23. CC(C)n1nc(-c2cc3cc(O)ccc3[nH]2)c2c(N)ncnc21  0.751 ± 0.032
24. COc1ccc(-c2ccc3c(N4CCOCC4)nc(N4C[C@@H](C)O[C@@H](C)C4)nc3n2)cc1CO  0.745 ± 0.027
25. Nc1nc(Cl)nc2c1ncn2[C@@H]1O[C@H](CO)[C@@H](O)[C@@H]1F [Clofarabine]  0.693 ± 0.026
26. Cn1c(=O)n(-c2ccc(C(C)(C)C#N)cc2)c2c3cc(-c4cnc5ccccc5c4)ccc3ncc21  0.624 ± 0.034
27. CO[C@H]1C[C@@H]2CC[C@@H](C)[C@@](O)(O2)C(=O)C(=O)N2CCCC[C@H]2C(=O)O[C@H]([C@H](C)C[C@@H]2CC[C@@H](OC(=O)C(C)(CO)CO)[C@H](OC)C2)CC(=O)[C@H](C)/C=C(\C)[C@@H](O)[C@@H](OC)C(=O)[C@H](C)C[C@H](C)/C=C/C=C/C=C/1C [CCI-779; Temsirolimus]  0.541 ± 0.034
28. CN(C)C/C=C/C(=O)Nc1cc2c(Nc3ccc(F)c(Cl)c3)ncnc2cc1O[C@H]1CCOC1 [BIBW2992; BIBW2992(Tovok)]  0.374 ± 0.028
29. C[C@@H](Oc1cc(-n2cnc3ccc(CN4CCN(C)CC4)cc32)sc1C(N)=O)c1ccccc1C(F)(F)F  0.326 ± 0.05
30. COc1cc(OC)c(/C=C/S(=O)(=O)Cc2ccc(OC)c(NCC(=O)O)c2)c(OC)c1  0.303 ± 0.018
31. Cc1cc(C(=O)NOCCO)c(Nc2ccc(I)cc2F)n(C)c1=O  0.158 ± 0.004
